# Screen size: about 420,000 compounds; about 64,000 (15%) were called active. Inconclusive results (about 27%) are left out. These entries were drawn from the full list. Unmarked numbers belong to inactive results. The call rests on the fitted dose curve; in most records, active means well fitted inhibition curve with a large enough effect; inconclusive means small, poorly fitted or top-dose-only effect; inactive means flat fitted curve, though single readings scatter.
# Test: qHTS for Inhibitors of human tyrosyl-DNA phosphodiesterase 1 (TDP1): qHTS in cells in absence of CPT; further: nearly all actives have a fitted effect of over 55% in size
# Conditions: DT40 Tdp1-/- hTDP1 cells, no CPT, ATP luminescence, 48 h; activity change, negative = growth inhibition: at 46.2 µM (top of the series)
# In short: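 Chicken DT40 Tdp1-/- cells complemented with human TDP1, screened without camptothecin (DMSO vehicle only), 400 cells/well. Compounds pin-transferred, cells incubated at 37 °C for at least 48 hr. Growth read as ATP-dependent luminescence (CellTiter-Glo, 30 min at RT).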
# On the % scale 0 is the no-effect control and ±100 the full control effect; potency means the concentration at half of the fitted maximal effect.
SMILES,"activity change, negative = growth inhibition",Potency
Cc1ccc(C(=O)OC(C)CN2CCOCC2)cc1 (stereo not given),-22%,
O=C(COc1ccc(-n2cnnn2)cc1)Nc1ccccc1Cl,-19.4%,
CCCc1nc2c(C)cc(-c3nc4ccccc4n3C)cc2n1Cc1ccc(-c2ccccc2C(=O)O)cc1,-19.6%,
CCc1n[nH]c(=S)n1/N=C/c1c[nH]c2ccc(Br)cc12,,18.4 µM (active)
CC(=O)c1ccc(NC(=O)C2CC(=O)Nc3nc4ccccc4n32)cc1 (stereo not given),-8.52%,
Cc1nnc(N(Cc2ccco2)C(=O)c2ccno2)s1,-13.2%,
C[C@H](CO)N1C[C@H](C)[C@@H](CN(C)S(=O)(=O)c2ccc(F)cc2)Oc2c(NC(=O)Nc3ccccc3)cccc2C1=O,-19.6%,
Cc1cc(N2CCN(c3cccc(C(F)(F)F)c3)CC2)n2nc(-c3ccccc3)nc2n1,0.913%,
Cc1cc(C(=O)N2CCN(c3ccccn3)CC2)c(C)o1,,12.6 µM (active)
CC(=O)Nc1ccc(CN2CCC(Oc3ccc(C(=O)N4CCCC4)cc3)CC2)cc1,-2.76%,
O=C(c1ccccc1Cl)N(Cc1ccccc1F)N1C(=O)CCCC1=O,1.49%,
CCOC(=O)COc1ccc([N+](=O)[O-])cc1,-6.06%,
O=C(Cn1cnc2ccccc21)N/N=C/c1ccco1,15%,
CCN1CCN(c2ncnc3c2cnn3-c2ccc(C)c(C)c2)CC1,,18.4 µM (active)
COc1ccccc1N(CC(=O)Nc1ccccc1C(=O)N1CCCC1)S(C)(=O)=O,-2.28%,
CC(=O)Nc1ccc(NC(=O)CSCc2cnn(-c3ccccc3)c2-n2cccc2)cc1,-14.5%,
CC1CCN(C(=O)COC(=O)c2cc(=O)[nH]c3ccccc23)CC1,2.47%,
CCCC(C(=O)NC1CCCC1)N(C(=O)Cn1nnc(-c2ccc(C)o2)n1)c1cccc(O)c1 (stereo not given),-11.8%,
O=C(CSc1ncn[nH]1)NCc1ccc2c(c1)OCO2,7.22%,
COC(=O)Cc1c(O)ccn(Cc2cccc(C(F)(F)F)c2)c1=O,-26%,
CC1Cc2ccccc2N1S(=O)(=O)c1cccc(C(=O)OCC(=O)N2CCOCC2)c1 (stereo not given),-27.9%,
CC(=O)N(c1ccc2oc(=O)sc2c1)S(=O)(=O)c1ccc(C)cc1,,16.4 µM (active)
O=S1(=O)CCN2C(=N1)SC1=C2CCN(Cc2ccccc2)C1,-16%,
O=C(Nc1nc2ccc([N+](=O)[O-])cc2s1)c1ccc(S(=O)(=O)N2CCCc3ccccc32)cc1,,4.11 µM (active)
Cc1ccc(C)c(NC(=O)CSc2nnc(Cc3cccn3C)n2-c2ccc(F)cc2)c1,-11.3%,
O=C(Nc1ccccc1C(=O)N1CCCCC1)c1ccco1,-1.83%,
O=C(O)c1ccc(COc2c(F)c(F)cc(F)c2F)o1,18.8%,
COc1ccc(CCC(=O)c2c(O)cc(OC3OC(CO)C(O)C(O)C3O[C@@H]3OC(C)C(O)C(O)C3O)cc2O)cc1O (stereo not given in full),-8.37%,

SMILES,"activity change, negative = growth inhibition",Potency
FC(F)(F)c1nnc2ccc(N3CCN(c4ccccc4)CC3)nn12,-23.8%,
COCCN(C(=O)c1ccccc1F)c1c(N)n(Cc2ccccc2)c(=O)[nH]c1=O,-12%,
CC1CCN(S(=O)(=O)c2ccc3c(c2)N(CC(=O)NCCc2ccccc2)C(=O)CO3)CC1,,20.6 µM (active)
CN(CC(=O)Nc1ccc(F)cc1)CC(=O)N1CCCCC1,-14.5%,
O=C(CC1SCCNC1=O)Nc1ccc(Cl)cc1 (stereo not given),-10.1%,
O=C1NC[C@@H](CCCCN2CCN(CCc3ccc(O)cc3)C(=O)C2=O)N(CC2CCCCC2)C1=O,-13.4%,
CCOC(=O)C(Cc1ccccc1)NC(=O)CCC(=O)c1ccc(OC)cc1 (stereo not given),-4.08%,
CCOc1ccc(CC(=O)NCCc2csc3nc(-c4ccccc4F)nn23)cc1,-21.6%,
COc1ccc([C@H]2CC(=O)C=C(/C=C/c3ccccc3)C2)cc1,-10.5%,
COc1ccc(C2CC(=O)C=C(NCC3CCCO3)C2)cc1 (stereo not given),0.462%,
COc1ccc(NC(=O)CCNC(=O)Cn2cnc3sc4c(c3c2=O)CCCC4)cc1OC,-4.24%,
O=C(COC(=O)COc1ccccc1F)Nc1cccc(S(=O)(=O)N2CCCCC2)c1,-1.15%,
COc1cccc(COC(=O)C2CCN(S(=O)(=O)c3ccc(Cl)cc3)CC2)c1OC,-25.1%,
O=S(=O)(NCCc1nnc2ccc(SCc3ccc(Cl)cc3Cl)nn12)c1ccccc1,,14.6 µM (active)
O=C(CN1CCCC1)N1CCN(c2ccccc2)CC1,4.2%,
O=C(NCc1ccco1)c1cccn2c(=O)c3c4c(sc3nc12)CCCC4,,7.31 µM (active)
CCCCc1nccn1CCn1ccnc1CCCC,-3.8%,
O=C(CCN1C(=O)C2C3CCC(C3)C2C1=O)Nc1ccc(Cl)cc1Cl (stereo not given),-25.1%,
CNCC(O)CN1CCN(c2ccccc2OC)CC1 (stereo not given),-16%,
Cc1nn(-c2ccccc2)c2c1C(=O)NC(=O)C(C)(C)C2,-19.3%,
C=CCOc1ccc(/C=N/n2cncn2)cc1OC,-10.4%,
CCOC(=O)c1cc(-c2nnc(-c3cc(OC)c(OC)c(OC)c3)o2)c(C)nc1C,,16.4 µM (active)
Cc1noc(C)c1CCC(=O)O,1.68%,
Cc1cc(=O)oc2ccc(OCC(=O)O)cc12,14.6%,
O=C(CSC1=Nc2ccccc2C2=NC(CC(=O)NCc3ccco3)C(=O)N12)NCc1ccco1 (stereo not given),1.91%,
OCC[C@H]1C[C@H](O)[C@@H](O)[C@]2(Cc3ccccc3CO2)O1,-6.77%,
CC(=O)c1ccc(NC(=O)CCc2nc(-c3ccc(C)cc3)no2)cc1,,16.4 µM (active)

# From PubChem BioAssay AID686978 (National Center for Advancing Translational Sciences (NCATS), 2013)
